For ten molecules, growth inhibition results are on record in PubChem BioAssay (NCI).

Assay [1] is described as follows: NCI Yeast Anticancer Drug Screen. Data for the rad50 strain (AID 155).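 Note: 0% = growth of vehicle-only cultures of the same strain.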 As to conditions: S. cerevisiae rad50 strain growth inhibition, hits give high values. The procedure, abridged:
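Yeast carrying a defined DNA repair defect were exposed to test compounds, and growth was compared with vehicle-treated controls to give percent inhibition.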

Assay [2] is described as follows: NCI Yeast Anticancer Drug Screen. Data for the mec2-1 strain (AID 157). The following applies: S. cerevisiae mec2-1 strain, hits give high values. The method in brief: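 Test agents were screened against the mec2-1 yeast strain, with defined DNA repair or cell cycle alteration. Growth was scored as inhibition against vehicle-only controls.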
A short description of assay [3]: NCI Yeast Anticancer Drug Screen. Data for the sgs1 mgt1 strain (AID 161).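 Note: 0% = growth of cultures given vehicle only.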 The following applies: S. cerevisiae sgs1 mgt1 strain, hits give high values. The method in brief:
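Inhibition of yeast growth, normalised to vehicle-treated controls, is reported for a strain bearing genetic alterations in DNA damage repair.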

The nature of assay [4]: NCI Yeast Anticancer Drug Screen. Data for the cln2 rad14 strain (AID 165).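 Note: 0% = growth equal to vehicle treated cultures.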 As to conditions: S. cerevisiae cln2 rad14 strain, hits give high values. The method in brief: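 Growth of compound-exposed yeast (cln2 rad14 genotype) measured and expressed as inhibition relative to vehicle.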
Assay [5] can be described thus: NCI Yeast Anticancer Drug Screen. Data for the bub3 strain (AID 167). The following applies: S. cerevisiae bub3 mutant strain, hits give high values. The method in brief: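 Compounds were applied to a genetically altered yeast strain carrying a cell-cycle control defect. Growth inhibition was scored against vehicle-treated controls.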
A short description of assay [6]: NCI Yeast Anticancer Drug Screen. Data for the mlh1 rad18 strain (AID 175). As to conditions: S. cerevisiae mlh1 rad18 strain growth inhibition, hits give high values. The procedure, abridged: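 In this whole-cell yeast screen, a strain with altered DNA damage repair is challenged with compound, and its growth is measured against matched vehicle-treated controls.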

Setting [7] is: at 5.0 µM (retest, dose inferred, filed as 0.5).
[8] abbreviates: at 50.0 µM (retest, dose inferred, filed as 5.0).

This is part of a sample that, as a whole, favours compounds with a hit. Of some 79,000 tested, about 15% had one in any assay. Values without a mark were called inactive. Calls of active or inactive are those of the source. Cut-off read from the data, not from the text of the source: active = growth inhibition above about 70%; inactive = the rest.

`COc1ccc([As]=[As]c2ccc(OC)cc2)cc1` (stereo not given): the growth inhibition in assay [1] (setting [7]) is -23%; in assay [1] (setting [8]), 97% (active); in assay [1] (at 50.0 µM), 99.3% (active); in assay [2] (setting [7]), 5%; in assay [2] (setting [8]), 97% (active); in assay [2] (at 50.0 µM), 99.3% (active). In addition, the growth inhibition in assay [3] (setting [7]) was -18%; in assay [3] (setting [8]), 99% (active); in assay [3] (at 50.0 µM), 99.2% (active); in assay [4] (setting [7]) it was -25%; in assay [4] (setting [8]), 94% (active); in assay [4] (at 50.0 µM), 99.2% (active). The growth inhibition in assay [5] (setting [7]) was -12%; in assay [5] (setting [8]), 98% (active); in assay [5] (at 50.0 µM), 99.2% (active); in assay [6] (setting [7]), -9%; in assay [6] (setting [8]), 99% (active); in assay [6] (at 50.0 µM) it was 99.1% (active).
Consider `CC[S+](C)c1ccc(-c2c3nc(c(-c4ccc([S+](C)CC)cc4)c4ccc([nH]4)c(-c4ccc([S+](C)CC)cc4)c4nc(c(-c5ccc([S+](C)CC)cc5)c5ccc2[nH]5)C=C4)C=C3)cc1` (stereo not given), for which the growth inhibition in assay [1] (setting [7]) was 95% (active); in assay [1] (setting [8]), 95% (active); in assay [1] (at 50.0 µM), 86.8% (active); in assay [2] (setting [7]), 98% (active); in assay [2] (setting [8]) it was 97% (active); in assay [2] (at 50.0 µM), 90.7% (active). Moreover, the growth inhibition in assay [3] (setting [7]) was 73% (active); in assay [3] (setting [8]), 97% (active); in assay [3] (at 50.0 µM) it was 91.8% (active); in assay [4] (setting [7]), 56%; in assay [4] (setting [8]) it was 96% (active); in assay [4] (at 50.0 µM), 89.5% (active). In addition, the growth inhibition was 94% (active) in assay [5] (setting [7]); 96% (active) in assay [5] (setting [8]); 89% (active) in assay [5] (at 50.0 µM); 96% (active) in assay [6] (setting [7]); 95% (active) in assay [6] (setting [8]); 88.5% (active) in assay [6] (at 50.0 µM).
As for `O=C1C=Cc2ccccc2C1=O`, the growth inhibition in assay [1] (setting [7]) is 29%; in assay [1] (setting [8]) it was 87% (active); in assay [1] (at 50.0 µM), 83.6% (active); in assay [2] (setting [7]) it was 32%; in assay [2] (setting [8]), 95% (active); in assay [2] (at 50.0 µM) it was 88.8% (active). Besides, the growth inhibition was 30% in assay [3] (setting [7]); 72% (active) in assay [3] (setting [8]); 88.2% (active) in assay [3] (at 50.0 µM); 18% in assay [4] (setting [7]); 87% (active) in assay [4] (setting [8]); 46.3% in assay [4] (at 50.0 µM). The growth inhibition in assay [5] (setting [7]) was 36%; in assay [5] (setting [8]), 97% (active); in assay [5] (at 50.0 µM), 91.9% (active); in assay [6] (setting [7]), 31%; in assay [6] (setting [8]) it was 96% (active); in assay [6] (at 50.0 µM), 94.9% (active).
Turning to `O=P(c1ccccc1)(c1ccccc1)c1ccccc1.[Cl][Sn]([c]1ccccc1)([c]1ccccc1)[c]1ccccc1`, the growth inhibition in assay [1] (setting [7]) was 99% (active); in assay [1] (setting [8]) it was 98% (active); in assay [1] (at 50.0 µM), 99.6% (active); in assay [2] (setting [7]), 97% (active); in assay [2] (setting [8]), 98% (active); in assay [2] (at 50.0 µM), 99.7% (active). For the same molecule, the growth inhibition in assay [3] (setting [7]) is 99% (active); in assay [3] (setting [8]), 99% (active); in assay [3] (at 50.0 µM) it was 99.7% (active); in assay [4] (setting [7]), 99% (active); in assay [4] (setting [8]), 98% (active); in assay [4] (at 50.0 µM), 99.1% (active). Moreover, the growth inhibition was 99% (active) in assay [5] (setting [7]); 98% (active) in assay [5] (setting [8]); 99.3% (active) in assay [5] (at 50.0 µM); 99% (active) in assay [6] (setting [7]); 99% (active) in assay [6] (setting [8]); 99.5% (active) in assay [6] (at 50.0 µM).
Turning to `N#CSCC(=O)O` (tested in a mixture with another compound), the growth inhibition in assay [1] (setting [7]) was 2%; in assay [1] (setting [8]), -6%; in assay [1] (at 50.0 µM) it was 0.5%; in assay [2] (setting [7]) it was 2%; in assay [2] (setting [8]), 4%; in assay [2] (at 50.0 µM) it was 7.4%. For the same molecule, the growth inhibition in assay [3] (setting [7]) was 3%; in assay [3] (setting [8]), 5%; in assay [3] (at 50.0 µM), 5.85%; in assay [4] (setting [7]), -4%; in assay [4] (setting [8]), 3%; in assay [4] (at 50.0 µM), 25.1%. Also, the growth inhibition was -3% in assay [5] (setting [7]); -3% in assay [5] (setting [8]); 6.3% in assay [5] (at 50.0 µM); 0% in assay [6] (setting [7]); -6% in assay [6] (setting [8]); -7.75% in assay [6] (at 50.0 µM).
On to `CC(C)(C)S.[Hg]`, for which the growth inhibition in assay [1] (setting [7]) was 68%; in assay [1] (setting [8]), 98% (active); in assay [1] (at 50.0 µM), 99.5% (active); in assay [2] (setting [7]), 99% (active); in assay [2] (setting [8]), 98% (active); in assay [2] (at 50.0 µM), 99.7% (active). The growth inhibition was 98% (active) in assay [3] (setting [7]); 99% (active) in assay [3] (setting [8]); 99.7% (active) in assay [3] (at 50.0 µM); 99% (active) in assay [4] (setting [7]); 99% (active) in assay [4] (setting [8]); 99.2% (active) in assay [4] (at 50.0 µM). Moreover, the growth inhibition was 89% (active) in assay [5] (setting [7]); 99% (active) in assay [5] (setting [8]); 99.5% (active) in assay [5] (at 50.0 µM); 75% (active) in assay [6] (setting [7]); 99% (active) in assay [6] (setting [8]); 99.5% (active) in assay [6] (at 50.0 µM).
As to `C1=C[N-]c2c3c(ccc2=C1)=CC=C[N-]3.C1=C[N-]c2c3c(ccc2=C1)=CC=C[N-]3.F[P-](F)(F)(F)(F)F.[Cu+2]`, the growth inhibition in assay [1] (setting [7]) was 56%; in assay [1] (setting [8]), 98% (active); in assay [1] (at 50.0 µM), 99.3% (active); in assay [2] (setting [7]), 52%; in assay [2] (setting [8]), 99% (active); in assay [2] (at 50.0 µM), 99.5% (active). Also, the growth inhibition was 47% in assay [3] (setting [7]); 99% (active) in assay [3] (setting [8]); 99.5% (active) in assay [3] (at 50.0 µM); 51% in assay [4] (setting [7]); 98% (active) in assay [4] (setting [8]); 98.8% (active) in assay [4] (at 50.0 µM). For the same molecule, the growth inhibition in assay [5] (setting [7]) was 48%; in assay [5] (setting [8]), 99% (active); in assay [5] (at 50.0 µM), 99.2% (active); in assay [6] (setting [7]), 53%; in assay [6] (setting [8]) it was 99% (active); in assay [6] (at 50.0 µM), 99.1% (active).
Turning to `CCCCOOC(=O)c1ccccc1C(=O)OOCCCC`, the growth inhibition in assay [1] (setting [7]) was 47%; in assay [1] (setting [8]), 99% (active); in assay [1] (at 50.0 µM), 99.3% (active); in assay [2] (setting [7]) it was 33%; in assay [2] (setting [8]) it was 100% (active); in assay [2] (at 50.0 µM), 99.5% (active). Further, the growth inhibition in assay [3] (setting [7]) was 41%; in assay [3] (setting [8]) it was 100% (active); in assay [3] (at 50.0 µM), 99% (active); in assay [4] (setting [7]), 51%; in assay [4] (setting [8]) it was 99% (active); in assay [4] (at 50.0 µM), 98.7% (active). The growth inhibition in assay [5] (setting [7]) was 30%; in assay [5] (setting [8]), 100% (active); in assay [5] (at 50.0 µM) it was 99.5% (active); in assay [6] (setting [7]), 70% (active); in assay [6] (setting [8]), 99% (active); in assay [6] (at 50.0 µM) it was 98.8% (active).
Regarding `O=[N+]([O-])c1ccc(Br)c([N+](=O)[O-])c1`, the growth inhibition in assay [1] (setting [7]) is 83% (active); in assay [1] (setting [8]), 98% (active); in assay [1] (at 50.0 µM), 99% (active); in assay [2] (setting [7]), 7%; in assay [2] (setting [8]) it was 99% (active); in assay [2] (at 50.0 µM), 99.4% (active). Besides, the growth inhibition in assay [3] (setting [7]) was 8%; in assay [3] (setting [8]) it was 98% (active); in assay [3] (at 50.0 µM), 99.2% (active); in assay [4] (setting [7]) it was -6%; in assay [4] (setting [8]), 98% (active); in assay [4] (at 50.0 µM), 98.3% (active). Besides, the growth inhibition in assay [5] (setting [7]) is -15%; in assay [5] (setting [8]), 98% (active); in assay [5] (at 50.0 µM) it was 98.9% (active); in assay [6] (setting [7]), 17%; in assay [6] (setting [8]), 98% (active); in assay [6] (at 50.0 µM), 99.2% (active).
For the molecule `CC(=O)C(CN(C)Cc1ccccc1)C(c1ccccc1)c1c(O)c2ccccc2oc1=O` (stereo not given), the growth inhibition in assay [1] (setting [7]) is 26%; in assay [1] (setting [8]), 26%; in assay [1] (at 50.0 µM) it was 68.5%; in assay [2] (setting [7]), 1%; in assay [2] (setting [8]), 1%; in assay [2] (at 50.0 µM), 56.2%. Further, the growth inhibition in assay [3] (setting [7]) is 24%; in assay [3] (setting [8]), 24%; in assay [3] (at 50.0 µM) it was 71.7% (active); in assay [4] (setting [7]) it was -9%; in assay [4] (setting [8]), -9%; in assay [4] (at 50.0 µM) it was 47.5%. The growth inhibition in assay [5] (setting [7]) is -1%; in assay [5] (setting [8]) it was -1%; in assay [5] (at 50.0 µM) it was 70.7% (active); in assay [6] (setting [7]) it was 11%; in assay [6] (setting [8]) it was 11%; in assay [6] (at 50.0 µM), 76.5% (active).
